Mtb UGM inh = inhibitors of M. tuberculosis UDP-galactopyranose mutase; P9WIQ1; purified UGM, fluorescence polarization probe displacement; inhibition, % at 10 µM; actives 0.06% (n = 320,000); AID 504406; in the data active = inhibition above about 10%, passing the limit was not always enough
GDH-TPI inh = inhibits GDH-TPI coupling enzymes, artifact for Mtb FBA screen; GDH-TPI coupled enzyme counterscreen, NADH absorbance; actives 1.2% (n = 360,000); inhibition, % at 4.8 µM; in the data active = inhibition above about 30%;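 also: 0% = DMSO wells and 100% = wells lacking the enzyme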
FBA Mtb inh = Mtb fructose-bisphosphate aldolase inhibition; purified M. tuberculosis FBA, fluorescence read-out; inhibition, % at 1 µM; actives 2.3% (n = 360,000); in the data active = inhibition above about 27%;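 also: 0% = vehicle and 100% = reference inhibitor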
Rv3671c inh = inhibitors of M. tuberculosis serine protease Rv3671c | AID 2606 | P9WHR9 | inhibition, % at 5.96 µM | actives 0.048% (n = 320,000); in the data active = inhibition above about 38%;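 also: extracellular domain of Rv3671c used as enzyme; 0% = enzyme with DMSO and 100% = no enzyme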
RecA splice inh = Mtb RecA intein splicing inhibition; P9WHJ3; cell-free RecA intein splicing, fluorescence; inhibition, % (concentration not given with the values); actives 0.75% (n = 290,000); AID 2221; in the data active = inhibition above about 30%;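 also: 0% = vehicle wells and 100% = reference inhibitor control wells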
Target sequence (P9WHJ3 whole entry, looked up, canonical isoform): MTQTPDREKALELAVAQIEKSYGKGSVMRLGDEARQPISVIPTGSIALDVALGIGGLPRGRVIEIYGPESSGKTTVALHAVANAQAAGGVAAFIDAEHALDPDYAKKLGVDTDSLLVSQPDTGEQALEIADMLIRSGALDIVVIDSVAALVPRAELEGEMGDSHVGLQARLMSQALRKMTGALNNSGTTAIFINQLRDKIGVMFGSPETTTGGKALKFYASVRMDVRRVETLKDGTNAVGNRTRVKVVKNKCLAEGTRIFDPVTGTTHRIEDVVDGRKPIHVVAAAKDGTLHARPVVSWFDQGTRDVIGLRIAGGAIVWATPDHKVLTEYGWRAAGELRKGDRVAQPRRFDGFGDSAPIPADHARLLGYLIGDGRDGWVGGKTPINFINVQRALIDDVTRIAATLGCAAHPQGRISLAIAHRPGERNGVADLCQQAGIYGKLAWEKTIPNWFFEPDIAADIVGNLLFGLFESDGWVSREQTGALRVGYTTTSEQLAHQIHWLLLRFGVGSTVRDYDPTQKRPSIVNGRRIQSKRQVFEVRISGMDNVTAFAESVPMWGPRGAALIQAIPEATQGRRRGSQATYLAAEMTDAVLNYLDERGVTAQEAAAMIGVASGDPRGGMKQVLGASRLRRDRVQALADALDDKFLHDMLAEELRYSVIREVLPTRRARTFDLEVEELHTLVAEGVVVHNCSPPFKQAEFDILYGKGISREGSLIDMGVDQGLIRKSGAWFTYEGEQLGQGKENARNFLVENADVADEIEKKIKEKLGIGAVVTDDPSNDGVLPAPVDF
Mtb bLac sens = beta-lactam sensitization of Mtb H37Rv; M. tuberculosis H37Rv growth with meropenem, percent inhibition; inhibition, % at 25 µM; actives 0.27% (n = 330,000); AID 434955; call rule not given here;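 also: growth measured after seven days incubation then overnight dye step; 0% = bacteria only wells and 100% = bacteria with antibiotic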
* = called active by the depositor; nt = not tested or not shown; + = active, no number. An excerpt weighted towards active compounds, which were near 4% of everything screened.

SMILES	Mtb UGM inh	GDH-TPI inh	FBA Mtb inh	Rv3671c inh	RecA splice inh	Mtb bLac sens
c1ccc(C2Nc3ccccc3-c3nc4ccccc4n32)nc1 (centres undefined)	0	5	119*	4	-12	-3
COC(=O)/C=C1\S/C(=N/N=C/c2ccc(Cl)cc2)NC1=O	-2	35*	-1	-4	0	-7
O=C(CC1SC(N2CCCC2)=NC1=O)Nc1ccc(C(=O)NCc2ccccc2F)cc1 (centres undefined)	nt	9	-1	nt	nt	nt
COc1ccc(C2=Nn3c(nnc3-c3ccco3)SC2)cc1OC	-2	37*	-1	3	4	7
CCCCn1c(-c2ccccc2)nc2c(=O)n(C)c(=O)[nH]c21	-1	5	196*	5	2	-10
Cc1csc2ncc(C(=O)NCc3ccc4c(c3)OCO4)c(=O)n12	2	nt	nt	5	-5	-4
O=C(CCC1CCCN(C(=O)c2cncs2)C1)NCc1ccc(F)c(F)c1 (centres undefined)	2	6	2	-1	nt	-8
O=C1CS/C(=C/C(=O)c2ccccc2)N1	0	44*	-3	-2	0	-4
COc1ccc2c(c1)[nH]c1c(=O)n(CCCN3CCOCC3)cnc12	-1	-1	4	-3	-2	-5
O=C1CCCC2=C1C(c1ccncc1)Nc1ccccc1N2 (centres undefined)	-1	24	9	11	2	-1
COCCCn1c(C(=O)NCCN2CCOCC2)cc2c(=O)n3ccccc3nc21	1	10	+	-3	-390	-1
O=C(CCN1C(=O)/C(=C/c2ccco2)SC1=S)Nc1ccc(C(=O)O)c(O)c1	1	4	2	-19	27	27
Cc1ccc(OCC(=O)NCc2cccnc2)cc1	-4	-4	1	-8	1	0
CCSc1nc2c(c(=O)[nH]1)C(c1ccccn1)C1=C(CC(C)(C)CC1=O)N2 (centres undefined)	-4	12	124*	1	-4	12
Cc1ccc2sc(N(CCCN(C)C)C(=O)CN3C(=O)c4ccccc4C3=O)nc2c1C	2	6	1	7	-6	1
CCOc1ccc2nc(-c3ccccc3)[nH]c2c1	-1	2	189*	6	-3	-1
CC(C)c1ccc(NC(=O)C2=CC=CN3CCS(=O)(=O)N=C23)cc1	nt	12	3	nt	nt	nt
Cc1cnc(NC2=NCCC2)s1	3	10	-1	0	-1	41
OC[C@@H]1[C@@H](c2ccccc2)C(c2ccc(F)cc2)=NN1c1ccccc1	nt	5	46*	nt	nt	nt
COC(C/C=C/[C@@H](O)COCc1ccccc1)OC	0	9	-2	10	0	-7
O=C(O)/C=C/C(=O)Nc1ccc(OC(F)(F)Cl)cc1	-1	3	-1	2	7	-7
CCOc1ccc(/C=N/NC(=O)c2ccc3nc[nH]c3c2)cc1OC	nt	42*	4	nt	nt	nt
Cc1cc(/C=C2/C(=O)NC(=O)N(C)C2=O)c(C)n1-c1ccccc1	1	4	-2	-1	-5	-4
COc1ccc(-c2n[nH]c(=S)o2)c(OC)c1	0	-1	26	-4	0	-10
COc1cc(Cn2c3ccc(NC(=O)CCc4cccnc4)cc3c(=O)n2C)ccc1F	nt	3	177*	nt	nt	nt
SMILES	Mtb UGM inh	GDH-TPI inh	FBA Mtb inh	Rv3671c inh	RecA splice inh	Mtb bLac sens
CC1=N/C(=C\c2ccc([N+](=O)[O-])cc2)C(=O)N1c1ccc(Br)c(C)c1	-1	39*	-3	-4	-2	0
CC1(c2nnc(-c3ccccc3)o2)CC(c2c(Cl)cccc2Cl)=NO1 (centres undefined)	0	6	1	-4	-4	2
O=S1(=O)N=C(N/N=C/c2cccs2)c2ccccc21	1	39*	-3	7	0	5
COC1=C/C(=C/c2c(O)c(C#N)c3ccccn23)C=CC1=O	-4	44*	8	12	-259	5
COc1ccccc1NC(=O)c1cc(C)oc1C	-1	2	0	-2	-1	1
CC(C)CCN1CCN(C2CSCCSC2)CC1CCO (centres undefined)	-1	1	5	-4	-1	11
O=C(CN1CCN(C2CCCCC2)CC1)Nc1cccc2ccccc12	-1	32*	2	4	-2	-9

Source: PubChem (several laboratories)
